# Source: PubChem BioAssay (NCATS)
# The source made the active and inactive calls. The call rests on the fitted dose curve; in most records, active means well fitted curve in the direction sought with a large enough effect; inconclusive means small, poorly fitted or top-dose-only effect, or another doubt; inactive means no such curve, though single readings can be large or run the other way.
# Assay: qHTS for compounds that reverse cellular toxicity of Amyloid beta (A-beta) peptide in yeast: LOPAC Validation Assay (AID 720559)
# Details: yeast expressing A-beta; series mostly up to 46.1 µM
# Excerpt: The A-beta peptide is produced by the processing of the amyloid precursor protein (APP) by two proteases, beta and gamma secretases. […] A-beta42 is regarded as the most amyloidogenic form due to its hydrophobicity; however, precisely how A-beta42 induces neurotoxicity is unclear. To understand further this biology and its potential therapeutic implications for human neurodegenerative disease, a quantitative high-throughput screen for compounds that reverse the cellular toxicity of the A-beta peptide was developed.
# A yeast based screen was used because it recapitulates the salient feature of protein mis-folding disorder accurately. This cell-based phenotypic screen provides a significant, unbiased advantage by letting the compounds and models inform us which proteins or pathways are most relevant. The ideal chemical candidates would therefore have activity in both our primary yeast and secondary neuronal toxicity assays, as well as in mouse models. They will be valuable tools for dissecting diverse protein homeostasis pathologies and could potentially become the focus for future pre-clinical development. For this […] assay, inhibition of A-beta rescues the toxic effect in the yeast cell, resulting in increase of signals.
# NIH Chemical Genomics Center [NCGC]
# NIH Molecular Libraries Probe Centers Network [MLPCN]
# Assay Submitter (PI): Susan Lindquist, Whitehead Institute, Massachusetts Institute of Technology
# [1] Vassar R,et al (1999). Beta-secretase cleavage of Alzheimer's amyloid precursor protein by the transmembrane aspartic protease BACE. Science. 286: 735-741.
# [2] Yan R, et al (1999). Membrane-anchored aspartyl protease with Alzheimer's disease beta-secretase activity. Nature.
# Two and a half microliter / well of yeast growth medium were dispensed in a 1536 assay plate. Compounds were pinned using the Kalypsys robotic system followed by addition of 2.5 uL / well yeast solution. The assay plates were incubated at 30 C. After 48 hr, the absorbance signal at 600 nm was obtained using the PerkinElmer ViewLux plate reader to assess yeast growth. The data was normalized to the positive control of an equimolar mixture of ferric chloride (FeCl3) and clioquinol and to the negative control DMSO.
row,SMILES,outcome
1,CCN(CC)CCOC(=O)C1(C2CCCCC2)CCCCC1,inactive
2,CCN(CC)CCNC(=O)c1cc(Cl)c(N)cc1OC,inactive
3,C#CCN(C)Cc1ccccc1,inactive
4,CN(C)CC[C@@H](c1ccc(Cl)cc1)c1ccccn1,inactive
5,CC(C)(C)c1onc(OCP(=O)(O)O)c1CC(N)C(=O)O (stereo not given),inactive
6,CC1=C(/C=C/C(C)=C/C=C/C(C)=C/C(=O)O)C(C)(C)CCC1,inactive
7,CCCCCCCCCCCCCCCC(=O)NCCO,inactive
8,NC(N)=NCCC[C@H](N)C(=O)O,inactive
9,CCCn1cnc2c1c(=O)n(CCCCC(C)=O)c(=O)n2C,inactive
10,CNCCC(Oc1ccc(C(F)(F)F)cc1)c1ccccc1 (stereo not given),inactive
11,CC(CN1c2ccccc2Sc2ccccc21)N(C)C (stereo not given),inactive
12,C[C@]12CC[C@@H]3c4ccc(O)cc4CC[C@H]3[C@@H]1CCC2=O,inactive
13,CC(CN(C)C)CN1c2ccccc2CCc2ccccc21 (stereo not given),inactive
14,Cc1cc(N)c2ccccc2[n+]1CCCCCCCCCC[n+]1c(C)cc(N)c2ccccc21,inactive
15,CC(C)C(=O)c1c(C(C)C)nn2ccccc12,inactive
16,CC(C(O)c1ccc(O)cc1)N1CCC(Cc2ccccc2)CC1 (stereo not given),inactive
17,OCCN1CCN(CCCN2c3ccccc3Sc3ccc(Cl)cc32)CC1,inactive
18,CN1CCN(C2Cc3ccccc3Sc3ccc(Cl)cc32)CC1 (stereo not given),inactive
19,CC1=C(CC(=O)O)c2cc(F)ccc2/C1=C\c1ccc(S(C)=O)cc1 (stereo not given),inactive
20,COC(=O)C1=C(C)NC(C)=C(C(=O)OC)C1c1ccccc1[N+](=O)[O-],inactive

row,SMILES,outcome
1,CSc1ccc2c(c1)C(N1CCN(C)CC1)Cc1ccccc1S2 (stereo not given),inactive
2,CN(C)CCCN1c2ccccc2Sc2ccc(Cl)cc21,inactive
3,CC[C@H]1CN2CCc3cc(OC)c(OC)cc3[C@@H]2C[C@@H]1C[C@H]1NCCc2cc(OC)c(OC)cc21,inactive
4,NC(=O)c1ncn([C@@H]2O[C@H](CO)[C@@H](O)[C@H]2O)n1,inactive
5,CNCCCC1c2ccccc2C=Cc2ccccc21,inactive
6,O=C1N=C(O)CN1/N=C/c1ccc(-c2ccc([N+](=O)[O-])cc2)o1,inactive
7,CC(=O)OCC(=O)[C@@]1(O)CC[C@H]2[C@@H]3CCC4=CC(=O)CC[C@]4(C)[C@H]3C(=O)C[C@@]21C,inactive
8,CN(C)CCC=C1c2ccccc2CCc2ccccc21,inactive
9,CSc1ccc2c(c1)N(CCC1CCCCN1C)c1ccccc1S2 (stereo not given),inactive
10,CCN(CC)CCCC(C)Nc1c2ccc(Cl)cc2nc2ccc(OC)cc12 (stereo not given),inactive
11,C[C@]12C[C@H](O)[C@H]3[C@@H](CCC4=CC(=O)CC[C@@]43C)[C@@H]1CC[C@@H]2C(=O)CO,inactive
12,CC(C)(C(=O)O)c1ccc(C(O)CCCN2CCC(C(O)(c3ccccc3)c3ccccc3)CC2)cc1 (stereo not given),inactive
13,OCc1cc(C(O)CNCCCCCCOCCCCc2ccccc2)ccc1O (stereo not given),inactive
14,N=c1c[n+](N2CCOCC2)[n-]o1,inactive
15,CC1=C(CC(=O)O)c2cc(F)ccc2/C1=C\c1ccc(S(C)(=O)=O)cc1,inactive
16,COc1ccc(Cl)cc1C(=O)NCCc1ccc(S(=O)(=O)NC(=O)NC2CCCCC2)cc1,inactive
17,CNC(=O)Oc1ccc2c(c1)[C@]1(C)CCN(C)[C@@H]1N2C,inactive
18,CN(C)CCCN1c2ccccc2CCc2ccccc21,inactive
19,CNCC(O)c1ccc(O)c(O)c1 (stereo not given),inactive
20,CC(C)(C)[C@]1(O)CCN2C[C@H]3c4ccccc4CCc4cccc(c43)[C@@H]2C1,inactive
